The supplement of paper PMC12645437, “Orthogonal IMiD-Degron Pairs Induce Selective Protein Degradation in Cells” (ACS Chemical Biology, 2025)
The full ranking holds about 8,300 sequences; the median of “log2 fold change of degron read counts, EGFP-low vs EGFP+ sorted cells (limma voom), compound-induced degradation” is about -1.1, and the highest 2% start at about 3.2. Many of the other results were omitted from the sample, so the highest values are more common in it than they were.

T1: CRBN, Q96SW2
T1 chain: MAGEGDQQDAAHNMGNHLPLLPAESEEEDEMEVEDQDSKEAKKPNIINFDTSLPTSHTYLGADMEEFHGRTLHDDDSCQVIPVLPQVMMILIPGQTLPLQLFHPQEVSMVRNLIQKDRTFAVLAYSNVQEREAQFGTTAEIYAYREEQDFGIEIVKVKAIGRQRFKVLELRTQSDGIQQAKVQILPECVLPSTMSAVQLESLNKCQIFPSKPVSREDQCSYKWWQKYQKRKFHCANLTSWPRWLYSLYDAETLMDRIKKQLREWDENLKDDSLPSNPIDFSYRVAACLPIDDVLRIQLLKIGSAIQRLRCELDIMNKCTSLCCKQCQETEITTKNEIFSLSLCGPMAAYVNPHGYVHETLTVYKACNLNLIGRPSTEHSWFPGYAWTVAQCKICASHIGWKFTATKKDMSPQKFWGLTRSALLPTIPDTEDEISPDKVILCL

B1: 46L_47M_49E_50I_52G_53F_54L_55C_67L_, Q9UKT9 (peptide)
chain: LMCEICGFLCTQKGNLLRHIKL
B2: 46L_47G_49E_50I_52G_53F_54F_55C_67L_, Q9UKT9 (peptide)
chain: LGCEICGFFCTQKGNLLRHIKL
B3: 46F_47I_49E_50Q_52G_53A_54E_55F_67L_, Q9UKT9 (peptide)
chain: FICEQCGAEFTQKGNLLRHIKL
B4: 46F_47M_49S_50V_52G_53H_54P_55F_67L_, Q9UKT9 (peptide)
chain: FMCSVCGHPFTQKGNLLRHIKL
B5: 46L_47L_49N_50Q_52G_53F_54M_55C_67L_, Q9UKT9 (peptide)
chain: LLCNQCGFMCTQKGNLLRHIKL
B6: 46F_47Y_49D_50Q_52G_53A_54Y_55F_67L_, Q9UKT9 (peptide)
chain: FYCDQCGAYFTQKGNLLRHIKL
B7: 46F_47D_49N_50Q_52G_53H_54Q_55F_67L_, Q9UKT9 (peptide)
chain: FDCNQCGHQFTQKGNLLRHIKL
B8: 46F_47D_49E_50I_52G_53A_54H_55F_67L_, Q9UKT9 (peptide)
chain: FDCEICGAHFTQKGNLLRHIKL
B9: 46F_47V_49E_50I_52G_53A_54H_55F_67L_, Q9UKT9 (peptide)
chain: FVCEICGAHFTQKGNLLRHIKL
B10: 46F_47S_49E_50I_52G_53A_54H_55F_67L_, Q9UKT9 (peptide)
chain: FSCEICGAHFTQKGNLLRHIKL
B11: 46F_47V_49E_50I_52G_53R_54H_55F_67L_, Q9UKT9 (peptide)
chain: FVCEICGRHFTQKGNLLRHIKL
B12: 46F_47T_49E_50I_52G_53H_54L_55F_67L_, Q9UKT9 (peptide)
chain: FTCEICGHLFTQKGNLLRHIKL
B13: 46F_47Y_49P_50I_52G_53H_54C_55F_67L_, Q9UKT9 (peptide)
chain: FYCPICGHCFTQKGNLLRHIKL
B14: 46F_47E_49N_50I_52G_53A_54N_55F_67L_, Q9UKT9 (peptide)
chain: FECNICGANFTQKGNLLRHIKL
B15: 46F_47S_49P_50V_52G_53A_54N_55F_67L_, Q9UKT9 (peptide)
chain: FSCPVCGANFTQKGNLLRHIKL
B16: 46F_47W_49N_50I_52G_53A_54N_55F_67L_, Q9UKT9 (peptide)
chain: FWCNICGANFTQKGNLLRHIKL
B17: 46F_47V_49P_50V_52G_53A_54N_55F_67L_, Q9UKT9 (peptide)
chain: FVCPVCGANFTQKGNLLRHIKL
B18: 46F_47Y_49P_50V_52G_53A_54N_55F_67L_, Q9UKT9 (peptide)
chain: FYCPVCGANFTQKGNLLRHIKL
B19: 46F_47L_49P_50V_52G_53A_54N_55F_67L_, Q9UKT9 (peptide)
chain: FLCPVCGANFTQKGNLLRHIKL
B20: 46F_47M_49P_50V_52G_53A_54N_55F_67L_, Q9UKT9 (peptide)
chain: FMCPVCGANFTQKGNLLRHIKL
B21: 46F_47W_49P_50V_52G_53A_54N_55F_67L_, Q9UKT9 (peptide)
chain: FWCPVCGANFTQKGNLLRHIKL
B22: 46F_47E_49P_50V_52G_53A_54N_55F_67L_, Q9UKT9 (peptide)
chain: FECPVCGANFTQKGNLLRHIKL
B23: 46F_47Q_49P_50V_52G_53A_54N_55F_67L_, Q9UKT9 (peptide)
chain: FQCPVCGANFTQKGNLLRHIKL
B24: 46F_47N_49P_50V_52G_53A_54N_55F_67L_, Q9UKT9 (peptide)
chain: FNCPVCGANFTQKGNLLRHIKL
B25: 46F_47Y_49N_50I_52G_53A_54N_55F_67L_, Q9UKT9 (peptide)
chain: FYCNICGANFTQKGNLLRHIKL
B26: 46F_47K_49D_50V_52G_53A_54D_55F_67L_, Q9UKT9 (peptide)
chain: FKCDVCGADFTQKGNLLRHIKL
B27: 46F_47F_49E_50I_52G_53R_54Y_55F_67L_, Q9UKT9 (peptide)
chain: FFCEICGRYFTQKGNLLRHIKL
B28: 46F_47K_49N_50Q_52G_53R_54G_55F_67L_, Q9UKT9 (peptide)
chain: FKCNQCGRGFTQKGNLLRHIKL

Target: T1, CRBN, Q96SW2
Assay: log2 fold change of degron read counts, EGFP-low vs EGFP+ sorted cells (limma voom), compound-induced degradation; higher = more compound-induced degradation of the degron-EGFP fusion; degrons are variants of IKZF1/3 zinc finger 2; compound dose not given here
Details: Jurkat, 18 h
[1] = compound: compound 19 (5-tert-butyl-thalidomide)
[2] = compound: compound 22 (5-morpholino-thalidomide)
[3] = compound: compound 33 (diphenyl IMiD analogue)
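Note: pooled lentiviral library of zinc finger degron-EGFP fusions in mCherry-positive Jurkat cells, FACS-sorted after compound exposure, with degron abundance counted by next-generation sequencing.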

Sequence | log2 fold change of degron read counts [1] | log2 fold change of degron read counts [2] | log2 fold change of degron read counts [3] | log2 fold change of degron read counts (compound: thalidomide)
B1 | -1.21 | -1.08 | 0.82 | 0.189
B2 | 1.15 | 0.461 | 0.628 | 0.198
B3 | -2.28 | -1.92 | -1.09 | -0.382
B4 | -2.27 | -1.78 | -1.3 | -1.51
B5 | -1.85 | -1.98 | -1.61 | -1.33
B6 | -0.745 | -1.31 | -1.38 | -2.23
B7 | -2.63 | -3.11 | -2.64 | -2.65
B8 | 3.28 | 0.822 | -0.326 | 1.02
B9 | 0.302 | 1.59 | 1.49 | 1.95
B10 | 2.47 | 0.831 | 0.776 | 0.206
B11 | -2.45 | -1.78 | -2.13 | -0.209
B12 | -2.72 | -3.75 | -2.61 | -2.41
B13 | -1.24 | -1.33 | -0.382 | -1.61
B14 | -1.93 | -1.27 | 1.75 | 2.22
B15 | 1.92 | 1.29 | 1.78 | 0.865
B16 | 2.27 | 3.62 | 1.88 | 0.44
B17 | -0.407 | 2.43 | 1.69 | 2.77
B18 | 2.82 | 3.69 | 2.32 | 1.3
B19 | -0.132 | 0.243 | 1.67 | 1.54
B20 | -0.564 | 1.22 | 2.92 | 1.69
B21 | 3.05 | 3.85 | 2.12 | 1.69
B22 | -0.535 | -0.523 | 2.7 | 3.16
B23 | 0.19 | 2.02 | 1.9 | 3.48
B24 | 1.79 | 0.637 | 0.771 | 0.306
B25 | 1.69 | 2.89 | 1.33 | 0.00754
B26 | -2.97 | -3.35 | -3.54 | -2.81
B27 | 0.941 | 0.578 | -0.864 | -0.888
B28 | -2.31 | -2.82 | -2.99 | -2.64
